The values below come from PubChem BioAssay (NCI).

About 79,000 compounds went through this panel and 15% of them were active in at least one assay; those are over-represented in the sample as a whole. Calls of active or inactive are those of the source. Rule as the data show it: active = growth inhibition above about 70%; inactive = the rest.

This assay is described as follows: NCI Yeast Anticancer Drug Screen. Data for the bub3 strain (AID 167). The settings on record: S. cerevisiae bub3 mutant strain, at 50.0 µM, stronger effect = higher value. Summed up: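 Whole-cell yeast assay. The mutant strain was incubated with compounds, and growth inhibition was determined by comparison with vehicle-treated cells.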
Consider `N#CCC(=O)O`, for which the growth inhibition is -3.2% (inactive).
Next, `O=C(/C=C(/CC(=O)c1ccccc1)C(=O)c1ccccc1)c1ccccc1`: -10.5% (inactive); `CCCCCCCCCCCCP(=O)(O)O`: 6.35% (inactive).
`O=C1CCC(=O)N1CCc1cccc2ccccc12`: the growth inhibition was 2.4% (inactive).
Take `O=C(O)/C=C/C(=O)Nc1ccc(Cl)cc1C(=O)c1ccccc1`: the growth inhibition is 14.6% (inactive).
Next, `N[N+]1(CCS(N)(=O)=O)CCOCC1`: -8.3% (inactive); `NC(=S)c1ccccn1`: 2.4% (inactive); `CC(C)Oc1ccc(CCOC(=O)Nc2cccc3ccccc23)cc1`: 3.8% (inactive).
Next, `C[Si](C)(C)O[Si](C)(C)CCl`: -6.2% (inactive).
Turning to `CC(C)(C)c1cc(-c2cc(C(C)(C)C)nc(N)n2)nc(N)n1`, the growth inhibition is -35.3% (inactive).
In the case of `NC(CSS(=O)(=O)O)C(=O)O` (stereo not drawn), the growth inhibition was -12.8% (inactive).
In the case of `O=[N+]([O-])c1ccc(CN2CCC(C(=S)Nc3ccccc3)=C2c2ccccc2)cc1` it was -1.2% (inactive).
In the case of `CCCCNC(=O)CCC(NS(=O)(=O)c1ccc(C)cc1)C(=O)NCCCC` (stereo not drawn) it was -3.1% (inactive).
Take `COc1c(C=O)c2c(c(OC)c1OC)-c1ccc(OC)c(=O)cc1[C@@H](NC(C)=O)CC2`: the growth inhibition is 2.9% (inactive).
In the case of `CCC(=O)OCC(OC(=O)CC)c1ccccc1` (stereo not drawn) it was 3.75% (inactive); in that of `CC(=O)NC1CC2c3ccccc3C1([N+](=O)[O-])c1ccccc12` (stereo not drawn), -4.6% (inactive).
In the case of `CCNC1CC(C(C)(C)NCC)CC=C1C` (stereo not drawn) it was -46.9% (inactive).
For `COC(=O)C1=C(C(=O)OC)C(=Nc2ccccc2)c2ccccc2C1=O`, the growth inhibition was 51.4% (inactive).
